SMILES strings stand for the structures. Records with an inconclusive call do not appear. A call without a number means that no potency is given here. Active and inactive are the calls of the source. Calls come from the whole dose curve; as a rule, active = well fitted cell-killing curve with a large enough effect; inconclusive = small, poorly fitted or top-dose-only effect; inactive = no such curve, though single readings can be large or run the other way.

Consider 35 molecules from PubChem BioAssay (NCATS).
Potency is the fitted concentration of half-maximal effect.

The nature of this assay: qHTS of pediatric cancer cell lines to identify multiple opportunities for drug repurposing: Primary screen for Rh30 cells (AID 1347107). Note: nearly all actives have a fitted effect of over 75% in size. As to conditions: Rh30 rhabdomyosarcoma viability, CellTiter-Glo luminescence, 48 h; series mostly up to 46 µM. The essentials: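 Cells (500-1,000/well) in growth media were settled 5 h at 37 degrees C, then given compounds for 48 h. Viability was read as CellTiter-Glo luminescence. Primary runs used MIPE at 11 points (0.78 nM-46 µM) and NPC at 8 points (0.59 nM-46 µM); follow-ups used 11 points.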
A general note: In qHTS, concentration-response curves come from the screen itself.
On to `CCN(CC)CC#CCOC(=O)C(O)(c1ccccc1)C1CCCCC1` (stereo not given), for which the Potency result was “inactive”. The same measure for `C1CCC(C(CC2CCCCN2)C2CCCCC2)CC1` (stereo not given): “inactive”; for `CCC(C)(C)c1ccc(CC(C)CN2C[C@@H](C)O[C@@H](C)C2)cc1` (stereo not given in full): “inactive”; for `Clc1ccccc1CN1CCc2sccc2C1`: “inactive”. `Cc1onc(-c2ccccc2Cl)c1C(=O)N[C@@H]1C(=O)N2[C@@H]1SC(C)(C)[C@@H]2C(=O)O`: the Potency result was “inactive”.

`CC(C)OC(=O)OCOP(=O)(CO[C@H](C)Cn1cnc2c(N)ncnc21)OCOC(=O)OC(C)C`: the Potency entry is “inactive”.

As to `N[C@@H](Cc1ccc(O)c(O)c1)C(=O)O`, the Potency entry is “inactive”. As for `CCCCS(=N)(=O)CCC(N)C(=O)O` (stereo not given), the entry is “inactive”; as for `CNS(=O)(=O)Cc1ccc2[nH]cc(CCN(C)C)c2c1`, “inactive”; as for `CC(=O)[C@H]1CC[C@H]2[C@@H]3CC=C4C[C@@H](O)CC[C@]4(C)[C@H]3CC[C@]12C`, “inactive”. As for `CC(C)(C)NC(=O)[C@H]1CC[C@H]2[C@@H]3CC[C@H]4NC(=O)C=C[C@]4(C)[C@H]3CC[C@]12C`, the entry is “inactive”. As for `CN(C)CCc1c[nH]c2ccc(C[C@H]3COC(=O)N3)cc12`, the entry is “inactive”. Consider `O=P(O)(O)C(O)(Cc1cccnc1)P(=O)(O)O`, for which the Potency result was “inactive”. The same measure for `Cc1ccnc2c1NC(=O)c1cccnc1N2C1CC1`: “inactive”; for `NC1(c2ccc(-c3nc4ccn5c(=O)[nH]nc5c4cc3-c3ccccc3)cc2)CCC1`: 18.7 µM (active). As for `CC1=NN(c2ccccc2)C(=O)C1`, the entry is “inactive”. Turning to `OC(Cn1cncn1)(Cn1cncn1)c1ccc(F)cc1F`, the Potency result was “inactive”. As for `CN1CCN(c2c(F)cc3c(=O)c(C(=O)O)cn(CCF)c3c2F)CC1`, the entry is “inactive”. As for `CC1=C(C(=O)O)N2C(=O)[C@@H](NC(=O)C(N)c3ccccc3)[C@H]2SC1` (stereo not given in full), the entry is “inactive”; as for `NC(=O)N1c2ccccc2CC(=O)c2ccccc21`, “inactive”; as for `O=C(N[C@H](CO)[C@H](O)c1ccc([N+](=O)[O-])cc1)C(Cl)Cl`, “inactive”. As for `CCn1cc(C(=O)O)c(=O)c2cc(F)c(N3CCNCC3)cc21`, the entry is “inactive”. As for `O=C(O)c1cccnc1`, the Potency result is “inactive”.

With `COc1ccc2c(c1)c(CC(=O)OCC(=O)O)c(C)n2C(=O)c1ccc(Cl)cc1`, the Potency entry is “inactive”. For `C[C@@H]1CN(c2c(F)c(N)c3c(=O)c(C(=O)O)cn(C4CC4)c3c2F)C[C@H](C)N1`, the Potency result is “inactive”. The same measure for `Cc1cccc(Nc2ccncc2S(=O)(=O)NC(=O)NC(C)C)c1`: “inactive”. The same measure for `CN(Cc1cc(Br)cc(Br)c1N)C1CCCCC1`: “inactive”; for `CC1=CC(=O)c2ccccc2C1=O`: “inactive”; for `NCCCC(O)(P(=O)(O)O)P(=O)(O)O`: “inactive”. As for `COc1cc(NS(=O)(=O)c2ccc(N)cc2)nc(OC)n1`, the entry is “inactive”; as for `O=S(=O)(c1cccc2cnccc12)N1CCCNCC1`, “inactive”; as for `CC(C)OC(=O)C(C(=O)OC(C)C)=C1SC=CS1`, “inactive”.

Turning to `O=C(O)c1cn(C2CC2)c2cc(N3CCNCC3)c(F)cc2c1=O`, the Potency entry is “inactive”. As for `CO[C@@H]1[C@@H](OC(N)=O)[C@@H](O)[C@H](Oc2ccc3c(O)c(NC(=O)c4ccc(O)c(CC=C(C)C)c4)c(=O)oc3c2C)OC1(C)C`, the entry is “inactive”; as for `O=C(O)CCn1c2c(c3ccccc31)C[C@H](NS(=O)(=O)c1ccc(F)cc1)CC2`, “inactive”.
